# From PubChem BioAssay AID624404 (Broad Institute, 2012)
# Among all 1,800 compounds or so, about 710 (39%) were called active. About 28% were inconclusive and are not listed.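 How the source made its calls: active means luciferase signal rise whose fitted curve crosses a set activity limit at or below the top valid tested dose; inconclusive means flat fit with 30 to 70% rise, or poor fit; inactive means signal falling, flat within 30%, or crossing above top dose.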 Only a sample is shown. Entries that show only a call come without a potency. Potency and affinity values are given separately.
# Experiment: reporter signal increase, D54 LucT cells – cell-based, luminescence, cherry pick, counter-screen for N-linked glycosylation inhibitor project, dose response (AID 624404)
# Settings: D54 LucT luciferase reporter counterscreen, 24 h; series mostly up to 19.5 µM
row,SMILES,outcome
1,COc1ccc(CN(C(=O)c2ccc(CN3CCOCC3)o2)C(C(=O)NCC2CCCO2)c2ccc(F)cc2)cc1 (centres undefined),inactive
2,COc1ccc(CC(=O)N/N=C/c2c(C)n(C)c3ccccc23)cc1OC,inactive
3,COC(=O)COc1cccc2c(=O)n(CC(=O)NCc3ccccc3)ccc12,inactive
4,C[C@@H]1[C@@H](Sc2ccccc2)CC(=O)O[C@@H]1c1ccc(-c2ccccc2)cc1,inactive
5,COc1ccc(-c2nc(C(N)=O)c3[nH]c(=O)n(-c4cccc(Cl)c4)c3n2)cc1OC,inactive
6,COc1ccc(OC)c(S(=O)(=O)Nc2ccc(-c3ccc4nnc(C)n4n3)cc2)c1,inactive
7,COc1ccc(NC(=O)c2oc3ccccc3c2NC(=O)c2ccco2)cc1,inactive
8,COc1cc(OC)cc(C(=O)c2c(C)c(C#N)c3ccccn23)c1,inactive
9,Cn1c(SCC(=O)Nc2cccc(F)c2)nc2c([nH]c3ccccc32)c1=O,inactive
10,CCc1nc(SCC(=O)c2ccc3c(c2)OCCO3)c2ccccc2n1,inactive
11,CC(=O)N1N=C(c2ccccc2)OC1c1ccc([N+](=O)[O-])s1 (centres undefined),inactive
12,CCOc1cc(CNc2ccc3cn[nH]c3c2)ccc1OC,inactive
13,COC(=O)c1cccc(Nc2c3c(nc4ccccc24)CCC3)c1,inactive
14,CC(=O)c1cccc(Nc2cc(C)nc3c(C)cccc23)c1,inactive
15,Cc1ccc(OCCNC(=O)c2cccc(S(=O)(=O)NCc3ccccc3)c2)cc1,inactive
16,CCN(CC)CCCNc1nc2cc(OC)c(OC)cc2c2nc(-c3ccccc3)nn12,inactive
17,Cc1cc(Br)ccc1NC(=O)CCCOc1cc(=O)n(C)c2ccccc12,inactive
18,CC(C)CCNC(=O)Cn1c(=O)oc2cc(S(=O)(=O)N3CC(C)CC(C)C3)ccc21 (centres undefined),inactive
19,Cc1cc(NC(=O)/C=C/C(=O)N(CC(=O)NC2CCCC2)c2ccc(F)cc2)no1,inactive
20,O=C(/C=C/Sc1ccccc1)c1ccccc1,inactive
21,O=C(/C=C/Sc1ccc(C(F)(F)F)cn1)c1ccccc1,inactive
22,O=C(CSc1c2c(nc3ccc(Cl)cc13)CCCC2)N1CCN(C(=O)c2ccco2)CC1,inactive

row,SMILES,outcome
1,COc1ccccc1N1CCN(S(=O)(=O)CCNC(=O)c2cc(OC)c(OC)c(OC)c2)CC1,inactive
2,CCn1c2ccccc2c2cc(NC(=O)c3cc(OC)c(OC)c(OC)c3)ccc21,inactive
3,COCCNc1nc(NCc2ccccc2)nc2ccsc12,inactive
4,Cc1cc(N2CCCCC2)nc(NCc2ccccc2)n1,inactive
5,Cc1cccc2c1NC(=O)/C2=C\C(=O)c1cccs1,inactive
6,O=C(NCCC1=CCCCC1)C1CCC(CNc2nc(=S)[nH]c3ccccc23)CC1 (centres undefined),inactive
7,COc1cc(NC(=O)c2ccccc2F)ccc1NC(=O)c1cc2ccccc2o1,inactive
8,COC(=O)c1ccccc1-c1ccc(C(c2c(C)[nH][nH]c2=O)c2c(C)[nH][nH]c2=O)o1,inactive
9,COc1cc(C2Sc3ccccc3NC3=C2C(=O)OC3)cc(OC)c1OC (centres undefined),inactive
10,CCc1cccc(NC(=O)c2cc(S(=O)(=O)N(C)C)ccc2N2CCCC2)c1,inactive
11,CCOc1cc(NC(=O)CCl)c(OCC)cc1NC(=O)CCl,inactive
12,CCOc1ccc(OCC)c(NC(=O)c2nnn(CC(=O)Nc3cc(C)cc(C)c3)c2N)c1,inactive
13,Cc1cnc(NC(=O)c2cc(S(=O)(=O)N(C)C)ccc2N2CCCC2)s1,inactive
14,CN(C)/N=C/c1ccc(Sc2ccc([N+](=O)[O-])cc2[N+](=O)[O-])o1,inactive
15,COc1cc2c(cc1OC)C(C)N(C(=O)Nc1ccccc1)CC2 (centres undefined),inactive
16,COc1ccc(C(=O)/C=C/Sc2nc3ccccc3o2)cc1,inactive
17,COc1ccc(CCn2c(Br)nc3c2c(=O)[nH]c(=O)n3C)cc1,inactive
18,COc1cc(/C=N/Nc2nc3c(c(=O)n(C)c(=O)n3C)n2Cc2ccccc2)ccc1OC(=O)c1ccco1,inactive
19,COc1cc(C2CC(=O)N(c3ccc(C)cc3)C(=O)C2)cc(OC)c1OC,inactive
20,CC(C)c1ccc(NC(=O)CN2C(=O)NC3(CCCCCCC3)C2=O)cc1,inactive
21,CCN(CC)S(=O)(=O)c1cccc(NC(=O)CN2C(=O)NC3(CCC(C)CC3)C2=O)c1 (centres undefined),inactive
22,NC(=O)c1ccc2c(=O)n3c(-c4cc(Cl)c(N)c(Cl)c4)csc3nc2c1,inactive

row,SMILES,outcome
1,OCC1OC(n2cnc3c(=S)nc[nH]c32)CC1O (centres undefined),inactive
2,Cc1cccn2c(=O)c3cc(C(=O)NC4CCCC4)c(=N)n(CCc4ccccc4)c3nc12,inactive
3,Cc1cccn2c(=O)c3cc(C(=O)NC4CCCC4)n(C)c3nc12,inactive
4,Cc1cccn2c(=O)c3cc(C(=O)N4CCCCC4)sc3nc12,inactive
5,Cc1cccn2c(=O)c3cc(C(=O)NC4CCCC4)c(=N)n(CC4CCCO4)c3nc12 (centres undefined),inactive
6,CCN(CC)CCOc1ccc2c(c1)C(=NNC(=O)c1ccccn1)c1cc(OCCN(CC)CC)ccc1-2,inactive
7,O=C(CCl)Nc1ccc(Sc2ccc(NC(=O)CCl)cc2)cc1,inactive
8,CCc1ccc(NC(=O)Cn2c(=O)n(CCC(=O)NC3CCN(Cc4ccccc4)CC3)c(=O)c3ccccc32)cc1,inactive
9,CC(C)Oc1ccc(C(=O)/C=C2/C(=O)Nc3ccccc32)cc1,inactive
10,Cc1[nH][nH]c(=O)c1C(c1ccc(-c2cccc(Cl)c2)o1)c1c(C)[nH][nH]c1=O,inactive
11,Cc1[nH][nH]c(=O)c1C(c1ccc(-c2ccc(F)cc2)o1)c1c(C)[nH][nH]c1=O,inactive
12,CC1(C(=O)Nc2ccc(Cl)cc2)Cc2c(-c3ccc4c(c3)OCO4)ccnc2O1 (centres undefined),inactive
13,CC1(C(=O)Nc2ccc3c(c2)OCO3)Cc2c(-c3ccc4c(c3)OCO4)ccnc2O1 (centres undefined),inactive
14,CCOC(=O)c1cc2c(ccn2C)n1CC(=O)N1CCN(c2ccccc2)CC1,inactive
15,FC(F)(F)c1cccc(Sc2nc(-c3ccccc3)nnc2C(F)(F)F)c1,inactive
16,Nc1nonc1-c1nc2ccccc2n1CC(=O)N/N=C\c1ccc(-c2ccc(Cl)cc2)o1,inactive
17,COc1ccc(C(=O)/C=C/c2ccc(OC(=O)c3cc(OC)c(OC)c(OC)c3)cc2)cc1,inactive
18,Cc1ccc2nc3c(cc(C(N)=S)c(=N)n3CCCOC(C)C)c(=O)n2c1,inactive
19,COc1ccc(CCn2c(=N)c(S(=O)(=O)c3ccc(C)cc3)cc3c(=O)n4ccccc4nc32)cc1,inactive
20,N=c1c(C(=O)NCc2ccco2)cc2c(=O)n3ccccc3nc2n1CCc1ccccc1,inactive
